ChEMBL document CHEMBL1961873, “Compounds: GSK PKIS; Assays: Nanosyn kinase panel” (2012)

target: MAP kinase-activated protein kinase 2 (Homo sapiens) (UniProt P49137); conditions: at 1 µM;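 note: values are mean inhibition from the GSK PKIS screen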
Sequence (P49137 whole entry, looked up): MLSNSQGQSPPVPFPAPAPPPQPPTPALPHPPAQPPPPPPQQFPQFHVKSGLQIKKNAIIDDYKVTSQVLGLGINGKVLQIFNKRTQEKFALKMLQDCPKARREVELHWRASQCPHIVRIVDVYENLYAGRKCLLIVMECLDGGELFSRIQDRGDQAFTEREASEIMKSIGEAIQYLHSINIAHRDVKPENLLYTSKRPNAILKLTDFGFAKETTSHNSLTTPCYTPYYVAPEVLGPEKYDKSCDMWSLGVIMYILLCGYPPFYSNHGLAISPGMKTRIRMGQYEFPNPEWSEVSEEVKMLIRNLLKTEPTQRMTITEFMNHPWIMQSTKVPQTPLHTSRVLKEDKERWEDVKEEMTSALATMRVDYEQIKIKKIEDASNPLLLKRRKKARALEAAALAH

Row | Structure (SMILES) | inhibition
1 | CCc1nn2ncccc2c1-c1ccnc(NC2CC2)n1 | 2.07%
2 | COC(=O)c1sc(-n2cnc3cc(OC)c(OC)cc32)cc1OCc1ccccc1C(F)(F)F | 1.73%
3 | [O-][S+]1CCN(Cc2ccc(-c3ccc4ncnc(Nc5ccc(OCc6cccc(F)c6)c(Cl)c5)c4c3)o2)CC1 | 1.59%
4 | CCn1c(-c2nonc2N)nc2c(C#CC(C)(C)O)ncc(OC3CCNCC3)c21 | 3.78%
5 | CC(C)(CO)CNC(=O)c1ccc2c(c1)/C(=N/Nc1ccc(S(N)(=O)=O)cc1)C(=O)N2 | -1.03%
6 | CCCN1CCC(c2ccc(Nc3nc(Nc4cc(F)ccc4C(N)=O)c4cc[nH]c4n3)c(OC)c2)CC1 | 3.23%
7 | COc1ccc(-c2cc(-c3c[nH]nc3-c3ccccn3)ccn2)cc1 | 2.73%
8 | COc1ccc(-c2cc3c(N)ncnc3o2)cc1 | -0.76%
9 | COC(=O)Nc1nc2ccc(S(=O)(=O)c3ccc(NC(=O)Nc4cc(C(F)(F)F)ccc4F)cc3)cc2[nH]1 | 1.63%
10 | Fc1ccc(-c2nn3ccccc3c2-c2ccncc2)cc1 | 0%
11 | CN1CCC(n2cnc(-c3ccc(F)cc3)c2-c2ccnc(N)n2)CC1 | 0.33%
12 | COc1cccc(-n2ncc3c(N/N=C/c4ccc(F)cc4)ncnc32)c1 | 2.72%
13 | Fc1cccc(COc2ccc(Nc3ncnc4sc(-c5ccco5)cc34)cc2Cl)c1 | 4.4%
14 | Fc1ccc(-c2cc(-c3c[nH]nc3-c3ccccn3)ccn2)cc1 | 2.72%
15 | CCCN(CCS(C)(=O)=O)Cc1ccc(-c2ccc3ncnc(Nc4ccc(OCc5cccc(F)c5)c(Cl)c4)c3c2)o1 | 3.18%
16 | COc1cccc(-c2c[nH]c3c(N/N=C/c4ccncc4)ncnc23)c1 | 3.56%
17 | CC1=C(C(=O)Nc2cc(Cl)c3[nH]ncc3c2)C(c2ccc(C(F)(F)F)cc2)CC(=O)N1 (stereo not drawn) | 4.3%

Row | Structure (SMILES) | inhibition
18 | CS(=O)(=O)CCNCc1coc(-c2ccc3ncnc(Nc4ccc(OCc5ccccc5)cc4)c3c2)c1 | 1.98%
19 | CCn1c(-c2nonc2N)nc2cnc(Oc3cccc(NC(=O)c4ccc(N(C)C)cc4)c3)cc21 | 0.16%
20 | CNC(=O)c1cc(-c2ccc(F)cc2)cc(-c2ccc(S(=O)(=O)N3CCCC3)cc2)c1N | 5.35%
21 | O=S(=O)(CCNCc1ccc(-c2ccc3ncnc(Nc4ccc(OCc5cccc(F)c5)c(Cl)c4)c3c2)o1)c1ccccc1 | 2.57%
22 | N#Cc1c(NC(=O)c2ccc(F)cc2)sc2c1CCCC2 | -0.56%
23 | CNC(=O)c1cccc(C#Cc2cncnc2Nc2ccc(OCc3cccc(F)c3)c(Cl)c2)c1 | 0.58%
24 | CCn1c(-c2nonc2N)nc2c(C#CC(C)(C)O)nc(OC[C@H](N)c3ccccc3)cc21 | 2.99%
25 | Nc1ncc(-c2cccc(S(N)(=O)=O)c2)c2scc(-c3ccc(F)c(Cl)c3)c12 | 1.12%
26 | c1ccc(COc2ccc(Nc3ncnc4ccc(-c5ccco5)cc34)cc2)cc1 | 0.12%
27 | N#Cc1c(NC(=O)CN2CCOCC2)sc2c1CCCC2 | 2%
28 | NS(=O)(=O)c1ccc(N/N=C2\C(=O)Nc3ccc4ncccc4c32)cc1 | 1.9%
29 | O=C(O[C@H]1CN[C@H](C#Cc2cc3ncnc(Nc4ccc(Cc5ccccc5)cc4)c3s2)C1)N1CCOCC1 | -0.1%
30 | CC(=O)Nc1cccc(C#Cc2cncnc2Nc2ccc(OCc3cccc(F)c3)c(Cl)c2)c1 | -2.08%
31 | Cc1cccc(Nc2ncc(-c3ccccc3)o2)c1 | 3.82%
32 | FC(F)(F)c1cccc(-c2nn3ncccc3c2-c2ccnc(Nc3ccc4c(c3)OCCO4)n2)c1 | 0.88%
33 | CCNC(=O)O[C@H]1CN[C@H](C#Cc2cc3ncnc(Nc4ccc(OCc5cccc(F)c5)c(Cl)c4)c3s2)C1 | 1.53%
34 | CNC(=O)c1cncc(/C=C/c2ccccc2Cl)c1 | 1.05%

target: MAP kinase-activated protein kinase 3 (Homo sapiens) (UniProt Q16644); conditions: at 0.1 µM
Sequence (Q16644 whole entry, looked up): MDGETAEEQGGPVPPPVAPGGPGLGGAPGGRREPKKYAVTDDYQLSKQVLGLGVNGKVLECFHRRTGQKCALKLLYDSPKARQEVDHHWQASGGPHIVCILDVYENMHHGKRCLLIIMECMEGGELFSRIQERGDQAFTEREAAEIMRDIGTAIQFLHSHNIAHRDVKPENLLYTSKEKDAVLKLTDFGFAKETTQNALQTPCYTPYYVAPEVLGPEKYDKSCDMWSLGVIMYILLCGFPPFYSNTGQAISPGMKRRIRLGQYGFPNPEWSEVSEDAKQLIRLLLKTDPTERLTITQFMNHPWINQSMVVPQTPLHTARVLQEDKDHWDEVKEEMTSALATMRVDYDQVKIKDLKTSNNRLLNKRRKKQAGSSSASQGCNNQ

Row | Structure (SMILES) | inhibition
35 | CCc1nn2ncccc2c1-c1ccnc(NC2CC2)n1 | 1.73%
36 | COC(=O)c1sc(-n2cnc3cc(OC)c(OC)cc32)cc1OCc1ccccc1C(F)(F)F | 4.86%
37 | [O-][S+]1CCN(Cc2ccc(-c3ccc4ncnc(Nc5ccc(OCc6cccc(F)c6)c(Cl)c5)c4c3)o2)CC1 | 7.01%
38 | CCn1c(-c2nonc2N)nc2c(C#CC(C)(C)O)ncc(OC3CCNCC3)c21 | 3.98%
39 | CC(C)(CO)CNC(=O)c1ccc2c(c1)/C(=N/Nc1ccc(S(N)(=O)=O)cc1)C(=O)N2 | 2.49%
40 | CCCN1CCC(c2ccc(Nc3nc(Nc4cc(F)ccc4C(N)=O)c4cc[nH]c4n3)c(OC)c2)CC1 | 5.33%
41 | COc1ccc(-c2cc(-c3c[nH]nc3-c3ccccn3)ccn2)cc1 | 6.42%
42 | COc1ccc(-c2cc3c(N)ncnc3o2)cc1 | -1.27%
43 | COC(=O)Nc1nc2ccc(S(=O)(=O)c3ccc(NC(=O)Nc4cc(C(F)(F)F)ccc4F)cc3)cc2[nH]1 | 1.8%
44 | Fc1ccc(-c2nn3ccccc3c2-c2ccncc2)cc1 | 14.4%
45 | CN1CCC(n2cnc(-c3ccc(F)cc3)c2-c2ccnc(N)n2)CC1 | 17.1%
46 | COc1cccc(-n2ncc3c(N/N=C/c4ccc(F)cc4)ncnc32)c1 | 3.14%
47 | Fc1cccc(COc2ccc(Nc3ncnc4sc(-c5ccco5)cc34)cc2Cl)c1 | 9.64%
48 | Fc1ccc(-c2cc(-c3c[nH]nc3-c3ccccn3)ccn2)cc1 | 7.67%
49 | CCCN(CCS(C)(=O)=O)Cc1ccc(-c2ccc3ncnc(Nc4ccc(OCc5cccc(F)c5)c(Cl)c4)c3c2)o1 | 7.91%
50 | COc1cccc(-c2c[nH]c3c(N/N=C/c4ccncc4)ncnc23)c1 | 9.72%
51 | CC1=C(C(=O)Nc2cc(Cl)c3[nH]ncc3c2)C(c2ccc(C(F)(F)F)cc2)CC(=O)N1 (stereo not drawn) | 9.27%

Row | Structure (SMILES) | inhibition
52 | CS(=O)(=O)CCNCc1coc(-c2ccc3ncnc(Nc4ccc(OCc5ccccc5)cc4)c3c2)c1 | 2.6%
53 | CCn1c(-c2nonc2N)nc2cnc(Oc3cccc(NC(=O)c4ccc(N(C)C)cc4)c3)cc21 | 2.53%
54 | CNC(=O)c1cc(-c2ccc(F)cc2)cc(-c2ccc(S(=O)(=O)N3CCCC3)cc2)c1N | 7.55%
55 | O=S(=O)(CCNCc1ccc(-c2ccc3ncnc(Nc4ccc(OCc5cccc(F)c5)c(Cl)c4)c3c2)o1)c1ccccc1 | 7.71%
56 | N#Cc1c(NC(=O)c2ccc(F)cc2)sc2c1CCCC2 | 0.8%
57 | CNC(=O)c1cccc(C#Cc2cncnc2Nc2ccc(OCc3cccc(F)c3)c(Cl)c2)c1 | 1.88%
58 | CCn1c(-c2nonc2N)nc2c(C#CC(C)(C)O)nc(OC[C@H](N)c3ccccc3)cc21 | 1.45%
59 | Nc1ncc(-c2cccc(S(N)(=O)=O)c2)c2scc(-c3ccc(F)c(Cl)c3)c12 | 6%
60 | c1ccc(COc2ccc(Nc3ncnc4ccc(-c5ccco5)cc34)cc2)cc1 | 1.07%
61 | N#Cc1c(NC(=O)CN2CCOCC2)sc2c1CCCC2 | 3.68%
62 | NS(=O)(=O)c1ccc(N/N=C2\C(=O)Nc3ccc4ncccc4c32)cc1 | 2.79%
63 | O=C(O[C@H]1CN[C@H](C#Cc2cc3ncnc(Nc4ccc(Cc5ccccc5)cc4)c3s2)C1)N1CCOCC1 | 3.66%
64 | CC(=O)Nc1cccc(C#Cc2cncnc2Nc2ccc(OCc3cccc(F)c3)c(Cl)c2)c1 | -4.18%
65 | Cc1cccc(Nc2ncc(-c3ccccc3)o2)c1 | 3.13%
66 | FC(F)(F)c1cccc(-c2nn3ncccc3c2-c2ccnc(Nc3ccc4c(c3)OCCO4)n2)c1 | 12.3%
67 | CCNC(=O)O[C@H]1CN[C@H](C#Cc2cc3ncnc(Nc4ccc(OCc5cccc(F)c5)c(Cl)c4)c3s2)C1 | 2.87%
68 | CNC(=O)c1cncc(/C=C/c2ccccc2Cl)c1 | 0.66%
